Assay results published in article PMC7862700, “An all-to-all approach to the identification of sequence-specific readers for epigenetic DNA modifications on cytosine”.

How the values were obtained:
Assay in all cases: DAPPL (digital affinity profiling via proximity ligation, sequencing); 10 mM Tris-HCl pH 7.5, 50 mM NaCl, 1 mM DTT, 4% glycerol, room temperature, 30 min; GST-TFs on glutathione beads, 16-mer random dsDNA library, 0.1% formaldehyde crosslink after washing; high values mean tight binding
FLI1 = molecular target: T1, FLI1 (Homo sapiens, UniProt Q01543 1-452); conditions: protein: recombinant; tags: N-terminal GST; dsDNA, one strand shown
T1 sequence: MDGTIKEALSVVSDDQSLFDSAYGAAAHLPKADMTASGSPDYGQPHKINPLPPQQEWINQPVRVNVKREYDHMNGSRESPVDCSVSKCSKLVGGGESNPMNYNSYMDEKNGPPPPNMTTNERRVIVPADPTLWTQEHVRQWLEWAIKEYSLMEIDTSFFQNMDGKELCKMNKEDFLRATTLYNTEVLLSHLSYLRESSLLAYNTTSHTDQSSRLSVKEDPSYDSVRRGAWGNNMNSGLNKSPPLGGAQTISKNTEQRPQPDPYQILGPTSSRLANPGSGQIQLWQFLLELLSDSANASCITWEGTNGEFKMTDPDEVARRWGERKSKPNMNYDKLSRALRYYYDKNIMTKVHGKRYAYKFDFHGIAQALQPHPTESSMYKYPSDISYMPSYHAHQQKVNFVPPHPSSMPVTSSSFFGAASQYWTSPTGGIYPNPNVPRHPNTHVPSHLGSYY
How it was run: (§1)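 Human transcription factors fused to GST were expressed in yeast, captured on glutathione beads, given DNA barcodes and pooled with a GST-only negative control. Pools were incubated with 200 nmole of a 16-mer random double-stranded DNA library in Tris/NaCl/DTT/glycerol buffer at room temperature for 30 min. They were then washed, crosslinked with 0.1% formaldehyde, proximity-ligated (BsaI/T4 ligase, 1 h, 37 °C), PCR-amplified and sequenced on an Illumina NextSeq500. Binding signal is each 6-mer's read frequency for a factor divided by its frequency for the GST control.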

ELK1 = molecular target: T2, ELK1 (Homo sapiens, UniProt P19419 1-428); conditions: protein: recombinant; tags: N-terminal GST; dsDNA, one strand shown
T2 sequence: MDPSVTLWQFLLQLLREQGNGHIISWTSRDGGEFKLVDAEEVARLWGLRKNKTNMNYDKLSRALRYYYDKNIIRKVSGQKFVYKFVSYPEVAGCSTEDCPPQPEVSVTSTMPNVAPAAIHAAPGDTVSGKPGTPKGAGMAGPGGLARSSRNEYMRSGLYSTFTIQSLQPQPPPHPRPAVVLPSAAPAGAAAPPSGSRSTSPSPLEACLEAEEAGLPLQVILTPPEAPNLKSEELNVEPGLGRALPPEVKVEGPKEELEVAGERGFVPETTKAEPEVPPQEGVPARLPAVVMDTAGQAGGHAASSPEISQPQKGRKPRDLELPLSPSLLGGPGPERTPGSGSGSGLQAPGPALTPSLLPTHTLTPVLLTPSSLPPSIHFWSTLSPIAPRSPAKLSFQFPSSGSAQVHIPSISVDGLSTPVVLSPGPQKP
How it was run: as §1

GABPA = molecular target: T3, GABPA (Homo sapiens, UniProt Q06546 1-454); conditions: protein: recombinant; tags: N-terminal GST; dsDNA, one strand shown
T3 sequence: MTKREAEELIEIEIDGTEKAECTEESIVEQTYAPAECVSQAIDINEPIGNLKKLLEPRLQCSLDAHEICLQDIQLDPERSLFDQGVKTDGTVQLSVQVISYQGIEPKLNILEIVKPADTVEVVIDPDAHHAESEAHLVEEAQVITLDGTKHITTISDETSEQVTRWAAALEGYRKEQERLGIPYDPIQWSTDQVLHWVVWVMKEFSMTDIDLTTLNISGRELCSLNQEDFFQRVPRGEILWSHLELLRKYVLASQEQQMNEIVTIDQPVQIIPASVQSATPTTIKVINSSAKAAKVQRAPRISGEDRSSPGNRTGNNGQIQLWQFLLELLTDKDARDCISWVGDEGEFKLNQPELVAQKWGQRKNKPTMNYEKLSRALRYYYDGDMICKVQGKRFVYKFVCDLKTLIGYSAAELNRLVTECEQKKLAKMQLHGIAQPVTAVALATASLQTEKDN
How it was run: as §1

ERG = molecular target: T4, ERG (Homo sapiens, UniProt P11308 1-479); conditions: protein: recombinant; tags: N-terminal GST; dsDNA, one strand shown
T4 sequence: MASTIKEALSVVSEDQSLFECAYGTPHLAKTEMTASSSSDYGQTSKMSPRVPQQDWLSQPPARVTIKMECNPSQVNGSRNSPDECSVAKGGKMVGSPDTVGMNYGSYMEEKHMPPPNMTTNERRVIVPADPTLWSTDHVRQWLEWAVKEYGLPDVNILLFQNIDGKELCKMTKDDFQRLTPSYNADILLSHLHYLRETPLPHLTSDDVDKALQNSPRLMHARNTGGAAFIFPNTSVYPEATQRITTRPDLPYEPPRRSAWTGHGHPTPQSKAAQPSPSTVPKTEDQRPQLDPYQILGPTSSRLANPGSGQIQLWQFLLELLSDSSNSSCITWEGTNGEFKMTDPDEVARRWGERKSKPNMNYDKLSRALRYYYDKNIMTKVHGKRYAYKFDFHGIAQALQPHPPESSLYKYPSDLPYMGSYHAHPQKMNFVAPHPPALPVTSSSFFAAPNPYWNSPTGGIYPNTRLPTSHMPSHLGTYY
How it was run: as §1

ELF1 = ELF1 (Homo sapiens, UniProt P32519 1-619); conditions: protein: recombinant; tags: N-terminal GST; dsDNA, one strand shown
Chain of ELF1 (P32519 whole entry): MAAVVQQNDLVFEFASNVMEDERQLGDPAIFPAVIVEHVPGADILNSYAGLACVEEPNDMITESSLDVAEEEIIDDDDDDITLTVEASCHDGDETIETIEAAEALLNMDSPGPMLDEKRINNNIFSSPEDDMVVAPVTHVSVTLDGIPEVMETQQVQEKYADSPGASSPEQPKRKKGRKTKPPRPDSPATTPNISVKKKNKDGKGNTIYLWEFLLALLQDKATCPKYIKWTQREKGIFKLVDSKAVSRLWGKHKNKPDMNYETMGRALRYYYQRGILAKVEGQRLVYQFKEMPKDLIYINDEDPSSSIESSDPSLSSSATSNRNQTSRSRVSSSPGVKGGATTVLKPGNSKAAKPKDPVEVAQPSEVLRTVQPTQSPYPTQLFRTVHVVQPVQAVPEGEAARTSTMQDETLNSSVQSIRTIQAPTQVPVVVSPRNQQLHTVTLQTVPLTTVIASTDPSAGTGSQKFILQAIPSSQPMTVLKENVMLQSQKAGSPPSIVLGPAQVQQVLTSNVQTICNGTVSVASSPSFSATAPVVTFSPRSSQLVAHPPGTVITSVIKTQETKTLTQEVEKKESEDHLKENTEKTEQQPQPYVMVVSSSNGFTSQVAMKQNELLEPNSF
How it was run: as §1

EHF = molecular target: T5, EHF (Homo sapiens, UniProt Q9NZC4 1-300); conditions: protein: recombinant; tags: N-terminal GST; dsDNA, one strand shown
T5 sequence: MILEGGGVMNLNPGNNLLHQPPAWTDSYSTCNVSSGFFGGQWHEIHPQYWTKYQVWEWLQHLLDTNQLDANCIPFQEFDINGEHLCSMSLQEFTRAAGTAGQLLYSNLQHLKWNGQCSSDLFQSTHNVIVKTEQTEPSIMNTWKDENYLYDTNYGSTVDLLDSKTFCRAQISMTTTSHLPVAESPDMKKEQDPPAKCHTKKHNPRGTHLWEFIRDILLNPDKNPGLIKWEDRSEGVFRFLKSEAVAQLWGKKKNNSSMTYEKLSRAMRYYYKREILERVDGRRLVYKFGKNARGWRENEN
How it was run: as §1

SPI1 = SPI1 (Homo sapiens, UniProt P17947 1-270); conditions: protein: recombinant; tags: N-terminal GST; dsDNA, one strand shown
How it was run: as §1

SPIB = SPIB (Homo sapiens, UniProt Q01892 1-262); conditions: protein: recombinant; tags: N-terminal GST; dsDNA, one strand shown
Chain of SPIB (Q01892 whole entry): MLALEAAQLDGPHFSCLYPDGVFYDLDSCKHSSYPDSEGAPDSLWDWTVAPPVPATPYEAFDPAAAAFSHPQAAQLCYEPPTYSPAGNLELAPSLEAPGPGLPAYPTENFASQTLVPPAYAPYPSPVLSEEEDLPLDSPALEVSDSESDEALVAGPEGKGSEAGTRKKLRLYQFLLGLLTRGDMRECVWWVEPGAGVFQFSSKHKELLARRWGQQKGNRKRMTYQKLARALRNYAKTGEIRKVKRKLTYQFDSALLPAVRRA
How it was run: as §1

ELK3 = molecular target: T6, ELK3 (Homo sapiens, UniProt P41970 1-407); conditions: protein: recombinant; tags: N-terminal GST; dsDNA, one strand shown
T6 sequence: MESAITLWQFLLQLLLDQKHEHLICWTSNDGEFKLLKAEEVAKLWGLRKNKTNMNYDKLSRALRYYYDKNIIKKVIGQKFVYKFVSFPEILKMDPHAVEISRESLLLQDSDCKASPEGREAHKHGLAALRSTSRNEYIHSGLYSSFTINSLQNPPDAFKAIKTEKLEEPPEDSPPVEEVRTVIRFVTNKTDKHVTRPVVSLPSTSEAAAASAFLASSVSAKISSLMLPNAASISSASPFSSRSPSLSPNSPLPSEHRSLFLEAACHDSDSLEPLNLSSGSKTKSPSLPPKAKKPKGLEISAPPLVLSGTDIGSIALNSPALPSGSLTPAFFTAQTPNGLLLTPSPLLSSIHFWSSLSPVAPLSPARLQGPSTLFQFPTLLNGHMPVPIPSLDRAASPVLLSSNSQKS
How it was run: as §1

FEV = molecular target: T7, FEV (Homo sapiens, UniProt Q99581 1-238); conditions: protein: recombinant; tags: N-terminal GST; dsDNA, one strand shown
T7 sequence: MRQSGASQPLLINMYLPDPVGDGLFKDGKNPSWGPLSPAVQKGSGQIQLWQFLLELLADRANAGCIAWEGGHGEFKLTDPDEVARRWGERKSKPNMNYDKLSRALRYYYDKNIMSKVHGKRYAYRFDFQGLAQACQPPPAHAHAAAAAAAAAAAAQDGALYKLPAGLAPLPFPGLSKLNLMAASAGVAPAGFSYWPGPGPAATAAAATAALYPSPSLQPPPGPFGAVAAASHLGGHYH
How it was run: as §1

ETV5 = ETV5 (Homo sapiens, UniProt P41161 1-510); conditions: protein: recombinant; tags: N-terminal GST; dsDNA, one strand shown
Chain of ETV5 (P41161 whole entry): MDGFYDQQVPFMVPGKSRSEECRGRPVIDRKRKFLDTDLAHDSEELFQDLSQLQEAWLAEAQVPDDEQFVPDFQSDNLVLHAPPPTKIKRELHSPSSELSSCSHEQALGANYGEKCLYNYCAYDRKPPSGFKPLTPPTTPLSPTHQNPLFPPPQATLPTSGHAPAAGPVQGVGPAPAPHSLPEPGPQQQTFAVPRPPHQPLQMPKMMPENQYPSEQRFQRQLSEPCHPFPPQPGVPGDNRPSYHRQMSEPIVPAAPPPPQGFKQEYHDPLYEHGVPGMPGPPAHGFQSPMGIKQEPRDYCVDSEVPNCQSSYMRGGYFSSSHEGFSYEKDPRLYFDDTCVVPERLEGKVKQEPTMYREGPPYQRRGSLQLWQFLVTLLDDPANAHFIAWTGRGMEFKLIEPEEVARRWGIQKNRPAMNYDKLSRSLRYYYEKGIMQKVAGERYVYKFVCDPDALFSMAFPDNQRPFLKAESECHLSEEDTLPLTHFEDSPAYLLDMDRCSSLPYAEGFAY
How it was run: as §1

HSF1 = HSF1 (Homo sapiens, UniProt Q00613 1-529); conditions: protein: recombinant; tags: N-terminal GST; chain copies: 3; dsDNA, one strand shown
Chain of HSF1 (Q00613 whole entry): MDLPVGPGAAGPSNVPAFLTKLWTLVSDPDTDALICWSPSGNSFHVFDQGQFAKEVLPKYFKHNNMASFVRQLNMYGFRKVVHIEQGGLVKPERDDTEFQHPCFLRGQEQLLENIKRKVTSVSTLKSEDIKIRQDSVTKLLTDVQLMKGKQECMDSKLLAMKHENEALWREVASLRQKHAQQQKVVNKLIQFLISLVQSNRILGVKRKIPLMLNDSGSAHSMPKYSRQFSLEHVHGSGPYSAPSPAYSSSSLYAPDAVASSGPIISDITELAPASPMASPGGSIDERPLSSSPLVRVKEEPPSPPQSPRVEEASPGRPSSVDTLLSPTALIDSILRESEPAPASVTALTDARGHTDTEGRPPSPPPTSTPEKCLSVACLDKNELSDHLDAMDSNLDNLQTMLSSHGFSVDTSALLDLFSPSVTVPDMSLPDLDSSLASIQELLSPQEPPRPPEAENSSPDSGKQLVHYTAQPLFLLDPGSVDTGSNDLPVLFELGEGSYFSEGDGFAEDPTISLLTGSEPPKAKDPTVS
How it was run: as §1

SPIC = molecular target: T8, SPIC (Homo sapiens, UniProt Q8N5J4 1-248); conditions: protein: recombinant; tags: N-terminal GST; dsDNA, one strand shown
T8 sequence: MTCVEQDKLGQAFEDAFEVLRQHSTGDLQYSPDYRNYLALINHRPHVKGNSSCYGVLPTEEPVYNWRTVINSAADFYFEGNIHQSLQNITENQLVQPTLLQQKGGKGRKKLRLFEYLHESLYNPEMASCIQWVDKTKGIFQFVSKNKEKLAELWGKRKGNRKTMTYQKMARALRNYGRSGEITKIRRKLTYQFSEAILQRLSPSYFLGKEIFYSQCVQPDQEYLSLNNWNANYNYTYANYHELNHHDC
How it was run: as §1

ELF4 = ELF4 (Homo sapiens, UniProt Q99607 1-663); conditions: protein: recombinant; tags: N-terminal GST; dsDNA, one strand shown
Chain of ELF4 (Q99607 whole entry): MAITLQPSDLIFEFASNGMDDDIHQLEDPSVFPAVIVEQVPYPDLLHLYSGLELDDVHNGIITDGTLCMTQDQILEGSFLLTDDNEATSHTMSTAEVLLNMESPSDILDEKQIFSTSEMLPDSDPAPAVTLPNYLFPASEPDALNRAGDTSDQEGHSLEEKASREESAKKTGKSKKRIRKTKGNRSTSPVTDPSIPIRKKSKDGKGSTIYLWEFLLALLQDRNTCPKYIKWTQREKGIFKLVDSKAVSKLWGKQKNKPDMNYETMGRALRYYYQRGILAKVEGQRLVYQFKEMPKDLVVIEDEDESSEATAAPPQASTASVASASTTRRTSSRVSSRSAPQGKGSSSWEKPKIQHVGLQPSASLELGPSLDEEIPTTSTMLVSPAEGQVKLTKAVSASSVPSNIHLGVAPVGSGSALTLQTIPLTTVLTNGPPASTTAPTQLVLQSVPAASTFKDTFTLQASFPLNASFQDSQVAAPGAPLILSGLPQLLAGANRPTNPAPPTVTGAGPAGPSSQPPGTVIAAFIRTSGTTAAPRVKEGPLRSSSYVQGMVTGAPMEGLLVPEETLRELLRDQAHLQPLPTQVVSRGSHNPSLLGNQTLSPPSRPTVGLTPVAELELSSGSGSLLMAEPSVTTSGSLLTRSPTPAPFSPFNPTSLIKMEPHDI
How it was run: as §1

ELK4 = molecular target: T9, ELK4 (Homo sapiens, UniProt P28324-2 1-405); conditions: protein: recombinant; tags: N-terminal GST; dsDNA, one strand shown
T9 sequence: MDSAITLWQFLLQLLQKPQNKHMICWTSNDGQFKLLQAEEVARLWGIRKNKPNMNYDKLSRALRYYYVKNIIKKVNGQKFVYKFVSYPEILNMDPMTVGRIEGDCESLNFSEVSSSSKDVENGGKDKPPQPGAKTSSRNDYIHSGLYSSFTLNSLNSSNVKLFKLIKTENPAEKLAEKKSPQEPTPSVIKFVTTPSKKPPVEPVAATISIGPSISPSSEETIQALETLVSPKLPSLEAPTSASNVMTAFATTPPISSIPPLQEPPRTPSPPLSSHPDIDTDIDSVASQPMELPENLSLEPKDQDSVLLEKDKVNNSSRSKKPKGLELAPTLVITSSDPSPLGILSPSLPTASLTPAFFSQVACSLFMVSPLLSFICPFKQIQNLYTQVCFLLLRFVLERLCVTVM
How it was run: as §1

ETV2 = molecular target: T10, ETV2 (Homo sapiens, UniProt O00321 1-342); conditions: protein: recombinant; tags: N-terminal GST; dsDNA, one strand shown
T10 sequence: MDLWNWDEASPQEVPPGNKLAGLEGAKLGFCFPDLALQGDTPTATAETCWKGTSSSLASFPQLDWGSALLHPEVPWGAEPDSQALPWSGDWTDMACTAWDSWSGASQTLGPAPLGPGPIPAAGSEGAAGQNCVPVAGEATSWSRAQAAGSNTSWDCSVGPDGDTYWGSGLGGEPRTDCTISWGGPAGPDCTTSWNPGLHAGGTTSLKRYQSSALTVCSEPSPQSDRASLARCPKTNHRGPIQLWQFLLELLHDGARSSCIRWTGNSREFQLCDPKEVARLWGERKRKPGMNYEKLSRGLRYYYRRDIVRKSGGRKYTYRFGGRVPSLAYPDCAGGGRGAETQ
How it was run: as §1

ELF3 = molecular target: T11, ELF3 (Homo sapiens, UniProt P78545 1-371); conditions: protein: recombinant; tags: N-terminal GST; dsDNA, one strand shown
T11 sequence: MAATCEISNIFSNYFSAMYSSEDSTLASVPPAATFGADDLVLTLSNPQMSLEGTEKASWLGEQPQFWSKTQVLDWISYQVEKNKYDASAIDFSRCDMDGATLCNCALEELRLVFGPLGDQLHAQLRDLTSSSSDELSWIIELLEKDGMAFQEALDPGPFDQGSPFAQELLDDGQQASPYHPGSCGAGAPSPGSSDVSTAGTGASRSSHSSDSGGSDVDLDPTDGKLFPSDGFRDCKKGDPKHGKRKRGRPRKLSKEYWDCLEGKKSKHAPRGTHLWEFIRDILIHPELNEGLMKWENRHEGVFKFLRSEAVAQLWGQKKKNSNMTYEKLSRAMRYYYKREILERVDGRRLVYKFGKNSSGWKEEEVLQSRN
How it was run: as §1

CRX = CRX (Homo sapiens, UniProt O43186 1-299); conditions: protein: recombinant; tags: N-terminal GST; dsDNA, one strand shown
Chain of CRX (O43186 whole entry): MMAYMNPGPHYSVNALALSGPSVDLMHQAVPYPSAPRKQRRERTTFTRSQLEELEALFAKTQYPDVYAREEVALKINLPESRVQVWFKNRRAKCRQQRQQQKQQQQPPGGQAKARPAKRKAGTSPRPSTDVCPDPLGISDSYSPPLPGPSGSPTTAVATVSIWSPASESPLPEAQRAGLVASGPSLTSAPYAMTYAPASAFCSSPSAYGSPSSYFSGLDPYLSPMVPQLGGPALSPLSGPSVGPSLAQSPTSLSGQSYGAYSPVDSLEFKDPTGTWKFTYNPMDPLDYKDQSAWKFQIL
How it was run: as §1

ETV1 = ETV1 (Homo sapiens, UniProt P50549 1-477); conditions: protein: recombinant; tags: N-terminal GST; dsDNA, one strand shown
Chain of ETV1 (P50549 whole entry): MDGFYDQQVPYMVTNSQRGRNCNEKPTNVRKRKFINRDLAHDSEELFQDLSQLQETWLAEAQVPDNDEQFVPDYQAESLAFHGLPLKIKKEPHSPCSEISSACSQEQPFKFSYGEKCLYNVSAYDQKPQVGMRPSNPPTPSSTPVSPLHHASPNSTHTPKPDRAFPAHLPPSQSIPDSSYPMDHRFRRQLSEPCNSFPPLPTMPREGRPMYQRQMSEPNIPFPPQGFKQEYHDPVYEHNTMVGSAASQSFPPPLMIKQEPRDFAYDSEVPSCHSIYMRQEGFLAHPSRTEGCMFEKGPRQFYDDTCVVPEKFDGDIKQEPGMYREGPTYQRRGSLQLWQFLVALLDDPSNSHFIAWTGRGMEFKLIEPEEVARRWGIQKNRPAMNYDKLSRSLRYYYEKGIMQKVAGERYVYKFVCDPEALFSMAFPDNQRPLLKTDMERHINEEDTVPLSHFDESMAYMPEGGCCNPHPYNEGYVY
How it was run: as §1

## ATTGCG
FLI1
  binding signal: 1.33 fold enrichment (6-mer frequency, TF over GST control)
ELK1
  binding signal: 1.06 fold enrichment (6-mer frequency, TF over GST control)
GABPA
  binding signal: 1.3 fold enrichment (6-mer frequency, TF over GST control)
ERG
  binding signal: 1.16 fold enrichment (6-mer frequency, TF over GST control)
ELF1
  binding signal: 1.27 fold enrichment (6-mer frequency, TF over GST control)
EHF
  binding signal: 1.28 fold enrichment (6-mer frequency, TF over GST control)
SPI1
  binding signal: 1.44 fold enrichment (6-mer frequency, TF over GST control)
SPIB
  binding signal: 1.1 fold enrichment (6-mer frequency, TF over GST control)
ELK3
  binding signal: 1.27 fold enrichment (6-mer frequency, TF over GST control)
FEV
  binding signal: 1.17 fold enrichment (6-mer frequency, TF over GST control)
ETV5
  binding signal: 1.24 fold enrichment (6-mer frequency, TF over GST control)
HSF1
  binding signal: 1.07 fold enrichment (6-mer frequency, TF over GST control)
SPIC
  binding signal: 1.29 fold enrichment (6-mer frequency, TF over GST control)
ELF4
  binding signal: 1.25 fold enrichment (6-mer frequency, TF over GST control)
ELK4
  binding signal: 1.14 fold enrichment (6-mer frequency, TF over GST control)
ETV2
  binding signal: 1.59 fold enrichment (6-mer frequency, TF over GST control)
ELF3
  binding signal: 1.29 fold enrichment (6-mer frequency, TF over GST control)
CRX
  binding signal: 1.12 fold enrichment (6-mer frequency, TF over GST control)
ETV1
  binding signal: 1.29 fold enrichment (6-mer frequency, TF over GST control)
